# The panel holds about 79,000 compounds, 15% with a hit somewhere; the sample as a whole holds those more often. A number with no mark means an inactive call. Activity calls are given as the source filed them. Cut-off read from the data, not from the text of the source: active = growth inhibition above about 70%; inactive = the rest.
# Tests used:
# [1] = NCI Yeast Anticancer Drug Screen. Data for the rad50 strain (AID 155);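 note: 0% = growth of vehicle-only cultures of the same strain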; details: S. cerevisiae rad50 strain growth inhibition; at 50.0 µM; active compounds read high
# Method in brief: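 Vehicle-treated cultures provide the reference for the growth inhibition reported for compound-exposed, repair-deficient yeast.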
# [2] = NCI Yeast Anticancer Drug Screen. Data for the mec2-1 strain (AID 157); details: S. cerevisiae mec2-1 strain, at 50.0 µM, active compounds read high
# Method in brief: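 Yeast mec2-1 mutant treated with compound. Readout: growth inhibition vs vehicle controls.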
# [3] = NCI Yeast Anticancer Drug Screen. Data for the sgs1 mgt1 strain (AID 161);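 note: 0% = growth of cultures given vehicle only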; details: S. cerevisiae sgs1 mgt1 strain, at 50.0 µM, active compounds read high
# Method in brief: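 Inhibition of yeast growth, normalised to vehicle-treated controls, is reported for a strain bearing genetic alterations in DNA damage repair.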
# [4] = NCI Yeast Anticancer Drug Screen. Data for the cln2 rad14 strain (AID 165);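 note: 0% = growth equal to vehicle treated cultures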; details: S. cerevisiae cln2 rad14 strain, at 50.0 µM, active compounds read high
# Method in brief: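 cln2 rad14 yeast strain; compound exposure; growth inhibition read vs vehicle controls.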
# [5] = NCI Yeast Anticancer Drug Screen. Data for the bub3 strain (AID 167); details: S. cerevisiae bub3 mutant strain, at 50.0 µM, active compounds read high
# Method in brief: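 Mutant yeast screening strain plus compound; vehicle-treated cultures serve as the 0% inhibition reference.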
# [6] = NCI Yeast Anticancer Drug Screen. Data for the mlh1 rad18 strain (AID 175); details: S. cerevisiae mlh1 rad18 strain growth inhibition; at 50.0 µM; active compounds read high
# Method in brief: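 Yeast w/ defined DNA-repair lesions; compound exposure; growth vs vehicle controls → % inhibition.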
SMILES,growth inhibition [1],growth inhibition [2],growth inhibition [3],growth inhibition [4],growth inhibition [5],growth inhibition [6]
CCCCSCCOC(=O)Nc1ccc(Cl)cc1,98.8% (active),99.3% (active),98% (active),95.7% (active),99.3% (active),98.8% (active)
Nc1c2ccccc2nc2nccnc12,3.6%,2.65%,5.95%,16.9%,-3%,30.4%
CC1(c2ccccc2)OCC(c2ccccc2)O1 (centres undefined),-9.2%,-23.2%,-7%,-22%,12.7%,10.3%
C1CCC(c2nn[nH]n2)CC1,2.3%,-7.05%,3.25%,11.7%,8.05%,1%
CC(C)(c1cn(Cc2ccccc2)c2ccccc12)c1cn(Cc2ccccc2)c2ccccc12,39%,4.2%,17.9%,21.1%,-4.05%,10.8%
NC(=O)N/N=C/c1cccc([N+](=O)[O-])c1,-7%,27.8%,-5.9%,-32.5%,25.6%,0%
Nc1cc(Cl)c(I)c(Cl)c1,-4.5%,-29.6%,5.05%,10.2%,-2.15%,14.4%
Cc1[nH]nc(-c2ccon2)c1N,-4.45%,-3.3%,-27.4%,-20.5%,13.2%,-6.6%
CCC(C)C(NN)C(=O)O (centres undefined),0.7%,-5.55%,-22.4%,-24.6%,0%,-37.3%
C[N+](C)(C)c1ccc(C(=O)[O-])cc1,3.55%,18.8%,-0.4%,0.55%,16%,8.1%
Fc1ccc(Cl)c(-c2nc3ccccc3[nH]2)c1,14.2%,15.4%,2.85%,2.35%,-1.5%,47.3%
CCOC(=O)C(C)NCc1ccccc1 (centres undefined),2.15%,0.1%,-1.4%,-39.6%,0.95%,-3.25%
C=C1CC2(CCC3C4CC=C5CC(O)CCC5(C)C4CCC32C)OC1=O (centres undefined),2.9%,11.7%,6.45%,46.3%,8.15%,15.2%
CC1(C)OCC2OC(n3cnc4c(N)nc(Cl)nc43)C(OS(C)(=O)=O)C2O1 (centres undefined),3.75%,16.9%,-13.2%,8.7%,4.15%,30%
COc1ccc(/C=C2\CCCC(C(NO)c3ccc(OC)cc3)C2=NO)cc1 (centres undefined),13.6%,-33.4%,26.8%,1.15%,22.8%,18.2%
C#CC(C)(C)Nc1ccccc1,-10.8%,2.9%,-6.6%,-6.2%,-4.95%,4.9%
CC1CN(c2ccc(Cl)cc2)CC(C)OC(=O)O1 (centres undefined),18.8%,-5.75%,5.65%,22.9%,21.8%,8.6%
COc1ccc(NC(=O)/C(Cc2nc3ccccc3[nH]c2=O)=N\O)c(OC)c1,-1.85%,-9.4%,-5.1%,0.7%,-4.85%,-13.7%
Cc1ccc2nccc(C)c2c1,-27.8%,-45.1%,-19.6%,-14.7%,-27.6%,-7.8%
Cc1cccc(C)c1NCC(=O)NN,9.5%,6.05%,0.85%,-22.9%,5.85%,8.55%

SMILES,growth inhibition [1],growth inhibition [2],growth inhibition [3],growth inhibition [4],growth inhibition [5],growth inhibition [6]
Cc1cc(Cl)nc2ccc(Cc3ccc(Cl)cc3)cc12,16.7%,-2.65%,-5.2%,11.9%,11.1%,-10.1%
COc1cc(NC(=O)Nc2cccc(C(C)=O)c2)c(OC)cc1Cl,-10.5%,11%,0.75%,-14.4%,6.35%,-9.15%
CC(=O)c1c(C)[nH]c(-c2ccccc2)c1NS(=O)(=O)c1ccc(N)cc1,-0.2%,-3.45%,25.4%,-13%,4%,8.95%
Cc1ccc(N=Nc2ccc([N+](=O)[O-])cc2)c([N+](=O)[O-])c1,10.9%,-11.2%,-4.5%,17.4%,18.4%,-12.6%
CC1(C)OC(=O)CC1CCN (centres undefined),-0.75%,-13.5%,-7.05%,-30.9%,14.9%,13.2%
CCC1(CN(C)C)CC/C(=C\c2ccc(OC)cc2)C1=O (centres undefined),8.8%,4.1%,-9.2%,-6.1%,-5.8%,27.3%
CCCCCCCCC(Br)C(Br)CCCCCCCC(=O)N(CCCC)CCCC (centres undefined),36.9%,10.6%,2.05%,-5.45%,13.8%,8.3%
N/N=C(\C(=O)Nc1c(Cl)cc([N+](=O)[O-])cc1Cl)C(c1cnc2ccc([N+](=O)[O-])cc2n1)[N+](=O)[O-] (centres undefined),-38.7%,0.7%,10.4%,15.1%,-23.5%,-26.6%
NCCCCC(N)C(=O)NCCNc1ccc(NCCNC(=O)C(N)CCCCN)c2c1C(=O)c1ccccc1C2=O (centres undefined),11.5%,7.4%,1.45%,-4.85%,-21.5%,-19.1%
CC(=O)C(CCN(C)C)(c1ccccc1)C1CCCCC1 (centres undefined),-12.2%,-15.2%,-2.85%,-6.65%,-10.5%,-3.6%
Nc1ccc(C(=O)CC(N)C(=O)O)cc1O (centres undefined),-9.7%,21.4%,-6.9%,-17.9%,6.95%,11.3%
O=C(O)c1cc(Br)c(O)cc1O,-11.4%,-17.6%,-3.35%,9.35%,-5.25%,7%
Nc1c(Br)cc(Br)c2c1CCC2,10.6%,5.9%,10.6%,1.4%,8.8%,15.8%
OC/C=C(\I)CCCOCOCc1ccccc1,-14.4%,-4.35%,-7.35%,-18.4%,-10.5%,-36.2%
CCOC(=O)C(C)(C)Oc1ccc2c(C)c(-c3ccc(Cl)cc3)c(=O)oc2c1,-1.7%,-26.4%,-1.25%,-41.2%,-47.6%,-10.9%
CC(=O)Nc1ccc(S(=O)(=O)O)nc1,0.45%,5.15%,-6.8%,16.8%,7.65%,-6.9%
O=C1CSC(c2ccccn2)N1CCN1C(=O)CSC1c1ccccn1 (centres undefined),7.4%,-0.85%,-15.9%,-4.35%,-8.05%,6.65%
O=C(O)C=C(CBr)CBr,11.5%,-3%,-1.25%,-24.1%,14.1%,9.05%
CC(=O)Nc1ccc(/C=C/C(=O)O)cc1,-38.6%,-30.6%,-21.7%,-6.05%,-31.2%,-30.8%

# Source: PubChem BioAssay (NCI)
